# From PubChem BioAssay
# This is one part of the list.
# Target: Regulator of G-protein signaling 19 (Homo sapiens) (UniProt P49795)
# Assay: small molecules altering RGS protein interactions with GNAO1 – biochemical, multiplexed beads, flow cytometry, RGS4/7/8/16/19, primary screen (AID 1504);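 note: fluorescently labeled Galpha-o bound to GDP with aluminium fluoride binding biotinylated RGS beads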
# Conditions: multiplexed bead flow cytometry, measured here: RGS19 interaction, at 10 µM
compound,measurement,value
CC(C)N(CC#CCC1(O)c2ccccc2-c2ccccc21)C(C)C,RGS19–Galpha-o binding response,78.4%
